Data: PubChem BioAssay
For part of these data: Entries with a potency or affinity are not part of this list. The source made the active and inactive calls.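 Rule for the calls, unless noted: active = fluorescence ratio normalized to control raised more than 50% in primary screen plus both repeat runs; inactive = the rest.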

Legend:
[1] = tested on: TRPC4 beta (transient receptor potential cation channel C4), mouse; assay: activators of mouse TRPC4 channel, confirmation, cell-based, Fluo4 calcium, HEK293 TRPC4beta/mu-opioid, duplicates, 10 µM (AID 2426); details: Fluo4 calcium fluorescence, at 10 µM; active compounds read high;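 for activation: percent rise of integrated ratio over buffer wells lacking compound which define 0%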
[2] = tested on: transient receptor potential cation channel C4 beta (TRPC4), mouse; assay: activators of mouse TRPC4 channel, confirmation, cell-based, second round, Fluo4, HEK293 TRPC4beta/mu-opioid, 1 µM (AID 2461;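 active = primary screen active and over 50% activation in each of two duplicate runs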;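 for activation: 0% = wells without test compound as baseline of integrated fluorescence ratio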); details: Fluo4 calcium fluorescence, at 1 µM; active compounds read high
[3] = tested on: TRPC4 (transient receptor potential cation channel C4 beta), mouse; assay: positive allosteric modulators of mouse TRPC4, confirmation, cell-based, second round, Fluo-4, HEK293 TRPC4beta/mu-opioid, 1 µM (AID 2554;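 active = primary screen hit whose fluorescence ratio, in both repeats, exceeds the weak agonist control mean by 3 SD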); details: DAMGO EC20, Fluo-4 calcium flux, at 1 µM; active compounds read high
[4] = tested on: TRPC4 beta (transient receptor potential cation channel C4), mouse; assay: positive allosteric modulators of mouse TRPC4, confirmation, cell-based, Fluo-4, HEK293 TRPC4beta/mu-opioid (AID 2555;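 active = primary screen hit whose calcium fluorescence ratio, in both repeats, exceeds the weak agonist control mean by 3 SD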); details: DAMGO EC20, Fluo-4 calcium flux, at 10 µM; active compounds read high
[5] = molecular target: Short transient receptor potential channel 4 (Mus musculus) (UniProt Q9QUQ5); assay: inhibitors of mouse TRPC4 channel, confirmation, cell-based, Fluo4, HEK293 TRPC4beta/mu-opioid (AID 2636;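 active = calcium signal cut by more than 3 SD below the full-agonist control yet still positive, in both repeats and the earlier primary screen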); details: DAMGO, Fluo4 calcium flux, at 10 µM; active compounds read high
Sequence of Short transient receptor potential channel 4 (Mus musculus) (Q9QUQ5 whole entry, looked up): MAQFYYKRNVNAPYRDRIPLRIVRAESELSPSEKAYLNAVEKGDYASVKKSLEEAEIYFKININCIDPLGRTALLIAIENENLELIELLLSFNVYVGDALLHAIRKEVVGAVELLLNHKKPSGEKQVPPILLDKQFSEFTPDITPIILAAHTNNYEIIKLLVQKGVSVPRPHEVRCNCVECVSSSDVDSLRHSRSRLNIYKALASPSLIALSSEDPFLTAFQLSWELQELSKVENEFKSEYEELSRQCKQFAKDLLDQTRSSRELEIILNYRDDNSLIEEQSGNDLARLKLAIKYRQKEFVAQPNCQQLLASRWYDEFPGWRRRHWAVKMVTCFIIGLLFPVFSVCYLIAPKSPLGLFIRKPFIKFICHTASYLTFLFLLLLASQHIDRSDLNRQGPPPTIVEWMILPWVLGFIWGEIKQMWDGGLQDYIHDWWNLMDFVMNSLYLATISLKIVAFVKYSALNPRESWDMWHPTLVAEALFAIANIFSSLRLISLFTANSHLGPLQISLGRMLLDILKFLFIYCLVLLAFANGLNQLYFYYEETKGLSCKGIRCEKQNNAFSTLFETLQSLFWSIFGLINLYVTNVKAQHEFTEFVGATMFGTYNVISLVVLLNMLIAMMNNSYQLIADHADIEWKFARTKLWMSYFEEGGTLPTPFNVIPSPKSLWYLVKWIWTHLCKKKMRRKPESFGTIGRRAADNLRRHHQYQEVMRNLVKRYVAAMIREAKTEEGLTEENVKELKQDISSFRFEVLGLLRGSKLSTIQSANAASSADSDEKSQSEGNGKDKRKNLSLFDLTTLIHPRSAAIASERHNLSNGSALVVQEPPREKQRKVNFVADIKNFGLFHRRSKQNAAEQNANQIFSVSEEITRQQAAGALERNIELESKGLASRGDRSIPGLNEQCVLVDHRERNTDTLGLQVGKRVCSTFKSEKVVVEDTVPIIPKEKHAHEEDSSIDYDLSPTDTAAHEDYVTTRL

[6] = molecular target: Short transient receptor potential channel 4 (Mus musculus) (UniProt Q9QUQ5); assay: inhibitors of mouse TRPC4 channel, confirmation, cell-based, second round, Fluo4, HEK293 TRPC4beta/mu-opioid, 1 µM (AID 2637;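 active = calcium signal ratio cut to more than 3 SD under the fully stimulated control mean yet still positive, in both repeats and the primary screen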); details: Fluo4 calcium flux, DAMGO, at 1 µM; active compounds read high
[7] = molecular target: Short transient receptor potential channel 4 (Mus musculus) (UniProt Q9QUQ5); assay: TRPC4 positive allosteric modulators, dose response, cell-based, HEK293 TRPC4/mu-opioid, Fluo-4 calcium, EC20 DAMGO (AID 434941;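 active = earlier screen potentiator hit that boosts the TRPC4 ion channel at some dose, with a dose response; inactive = no potentiation, no dose response, or not a prior hit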;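 note: calcium entry triggered by an EC20 dose of DAMGO at the co-expressed mu-opioid receptor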)
[8] = molecular target: Short transient receptor potential channel 4 (Mus musculus) (UniProt Q9QUQ5); assay: mouse TRPC4 channel inhibitors, dose response, cell-based, HEK293 TRPC4/mu-opioid, Fluo-4 calcium (AID 434942;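 active = primary screen inhibitor hit that blocks the TRPC4 channel at some tested dose, yielding a dose curve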)
[9] = molecular target: Short transient receptor potential channel 6 (Mus musculus) (UniProt Q61143); assay: inhibition of mouse TRPC6 channel, confirmation, selectivity assay for TRPC4 inhibitor project, cell-based, HEK293, membrane potential dye, duplicate (AID 434948;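 active = active in primary screen and both duplicates, each dropping signal beyond three positive-control SD with fluorescence still positive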); details: HEK293 TRPC6, membrane potential dye fluorescence, at 10 µM, stimulated with maximal-effect acetylcholine; active compounds read high
Sequence of Short transient receptor potential channel 6 (Mus musculus) (Q61143 whole entry, looked up): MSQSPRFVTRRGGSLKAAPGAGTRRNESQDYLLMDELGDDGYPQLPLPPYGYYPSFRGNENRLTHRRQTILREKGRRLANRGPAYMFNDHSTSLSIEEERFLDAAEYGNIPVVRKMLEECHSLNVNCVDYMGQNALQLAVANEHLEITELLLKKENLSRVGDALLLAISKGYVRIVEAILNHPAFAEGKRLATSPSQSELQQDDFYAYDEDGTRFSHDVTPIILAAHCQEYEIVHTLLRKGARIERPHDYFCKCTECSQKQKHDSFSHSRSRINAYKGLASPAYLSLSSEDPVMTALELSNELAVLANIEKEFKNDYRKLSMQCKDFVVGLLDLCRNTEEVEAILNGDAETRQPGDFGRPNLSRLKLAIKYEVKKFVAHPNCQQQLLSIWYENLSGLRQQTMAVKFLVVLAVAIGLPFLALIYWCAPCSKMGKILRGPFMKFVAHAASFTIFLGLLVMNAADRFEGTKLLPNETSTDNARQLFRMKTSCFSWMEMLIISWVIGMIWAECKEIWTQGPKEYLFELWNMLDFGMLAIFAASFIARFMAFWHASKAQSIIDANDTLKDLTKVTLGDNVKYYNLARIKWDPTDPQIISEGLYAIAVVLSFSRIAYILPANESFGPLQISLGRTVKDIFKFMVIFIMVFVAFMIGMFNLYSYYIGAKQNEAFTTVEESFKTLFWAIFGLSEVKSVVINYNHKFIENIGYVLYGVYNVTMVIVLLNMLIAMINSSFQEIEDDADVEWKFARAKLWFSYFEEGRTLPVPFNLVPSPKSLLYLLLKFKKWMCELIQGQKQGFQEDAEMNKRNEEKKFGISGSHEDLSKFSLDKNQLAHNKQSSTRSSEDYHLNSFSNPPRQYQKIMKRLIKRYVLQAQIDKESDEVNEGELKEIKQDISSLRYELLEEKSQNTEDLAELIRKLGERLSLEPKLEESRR

[10] = molecular target: Short transient receptor potential channel 6 (Mus musculus) (UniProt Q61143); assay: activation of mouse TRPC6 channel, confirmation, selectivity assay for TRPC4 activator project, cell-based, HEK293, membrane potential dye, duplicate (AID 434950;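 active = membrane potential signal rise above negative control mean plus 3 SD in both duplicates, also active in the earlier TRPC4 screen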;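 for activation: 0% = buffer only wells and 100% = acetylcholine maximal-effect wells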); details: HEK293 TRPC6, membrane potential fluorescence, at 10 µM; active compounds read high
[11] = molecular target: Short transient receptor potential channel 6 (Mus musculus) (UniProt Q61143); assay: TRPC6 potentiation by TRPC4 potentiator hits, confirmation, selectivity assay for TRPC4 potentiator project, HEK293 cells, membrane potential dye, duplicate (AID 434952;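 active = compound raising the membrane signal above positive-control mean plus 3 SD in both repeats, and a primary screen hit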); details: HEK293 TRPC6, membrane potential dye fluorescence, at 10 µM, maximal acetylcholine added after compound; active compounds read high
[12] = molecular target: Short transient receptor potential channel 4 (Mus musculus) (UniProt Q9QUQ5); assay: calcium flux activators in TRPC4/5HT1a cells, counter-screen for TRPC4 activator project, cell-based, second counter screen, HEK293 TRPC4/5HT1a, Fluo-4 (AID 434977;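 active = calcium signal rise above buffer-control mean plus 5 SD in both duplicates, and also a hit in the primary screen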;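 for activation: plate controls were assay buffer for no effect and maximal serotonin response for full effect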); details: Fluo-4 calcium flux, at 10 µM; active compounds read high
[13] = calcium flux inhibitors in TRPC4/5HT1a cells, confirmation, counter-screen for TRPC4 inhibitor project, cell-based, second counter screen, HEK293 TRPC4/5HT1a, Fluo-4 (AID 434978;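 active = primary screen active whose calcium signal fell more than 3 SD beyond the full-serotonin control mean in both duplicate plates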;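 for outcome: serotonin given first at submaximal then at maximal dose after compound preincubation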); details: Fluo-4 calcium flux, at 10 µM, serotonin added to trigger calcium flux; active compounds read high
[14] = tested on: TRPC4 (mouse), co-expressed with 5HT1a in HEK293; assay: calcium flux potentiators in TRPC4/5HT1a cells, confirmation, counter-screen for TRPC4 potentiator project, cell-based, second counter screen, HEK293 TRPC4/5HT1a, Fluo-4 (AID 434979;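 active = signal rise over 3 SD above mean of control wells given weak agonist, in both repeats and first screen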); details: Fluo-4 calcium flux, at 10 µM, serotonin added at its EC20 dose; active compounds read high
[15] = calcium flux activation in mu-opioid HEK293 cells, confirmation, counter-screen for TRPC4 activator project, cell-based, HEK293 mu-opioid receptor line (AID 449723;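 active = hit in primary screen, with calcium signal over 5 SD above buffer well mean in both duplicates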;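 note: counter screen cells carry the mu-opioid receptor alone and lack TRPC4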); details: Fluo-4 calcium fluorescence, at 10 µM; active compounds read high
[16] = calcium flux enhancement in mu-opioid HEK293 cells, confirmation, counter-screen for TRPC4 allosteric potentiator project, cell-based, HEK293 mu-opioid receptor line (AID 449724;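 active = calcium signal rise more than 3 SD above the low-dose agonist control mean, in both duplicate plates and the primary screen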); details: Fluo-4 calcium flux, at 10 µM, compound added before EC20 DAMGO stimulus; active compounds read high
[17] = thallium flux activation in parental CHO cells, counter-screen for KCNQ1 potentiator project (AID 493006;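 active = duplicate-averaged activation above buffer control mean plus 5 SD of those controls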;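 for activation: fluorescence ratio of max minus min over baseline after K+ and Tl+ depolarization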); details: parental CHO-K1 cells, FluxOR thallium flux, at 10 µM; active compounds read high
[18] = molecular target: Potassium voltage-gated channel subfamily KQT member 1 (Homo sapiens) (UniProt P51787); assay: KCNQ1 potassium channel potentiators, confirmation, FluxOR thallium flux, CHO cells, duplicates (AID 493007;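 active = potentiation averaged over duplicate wells exceeding buffer-only control mean by more than 3 SD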;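 for outcome: cells depolarized by a potassium plus thallium sulfate stimulus after compound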;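 for potentiation: 0% = buffer-only wells and 100% = R-L3 activator control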); details: KCNQ1 cell line, FluxOR thallium flux fluorescence, at 10 µM; active compounds read high, % of reference activator effect, buffer zero
Sequence of Potassium voltage-gated channel subfamily KQT member 1 (Homo sapiens) (P51787 whole entry, looked up): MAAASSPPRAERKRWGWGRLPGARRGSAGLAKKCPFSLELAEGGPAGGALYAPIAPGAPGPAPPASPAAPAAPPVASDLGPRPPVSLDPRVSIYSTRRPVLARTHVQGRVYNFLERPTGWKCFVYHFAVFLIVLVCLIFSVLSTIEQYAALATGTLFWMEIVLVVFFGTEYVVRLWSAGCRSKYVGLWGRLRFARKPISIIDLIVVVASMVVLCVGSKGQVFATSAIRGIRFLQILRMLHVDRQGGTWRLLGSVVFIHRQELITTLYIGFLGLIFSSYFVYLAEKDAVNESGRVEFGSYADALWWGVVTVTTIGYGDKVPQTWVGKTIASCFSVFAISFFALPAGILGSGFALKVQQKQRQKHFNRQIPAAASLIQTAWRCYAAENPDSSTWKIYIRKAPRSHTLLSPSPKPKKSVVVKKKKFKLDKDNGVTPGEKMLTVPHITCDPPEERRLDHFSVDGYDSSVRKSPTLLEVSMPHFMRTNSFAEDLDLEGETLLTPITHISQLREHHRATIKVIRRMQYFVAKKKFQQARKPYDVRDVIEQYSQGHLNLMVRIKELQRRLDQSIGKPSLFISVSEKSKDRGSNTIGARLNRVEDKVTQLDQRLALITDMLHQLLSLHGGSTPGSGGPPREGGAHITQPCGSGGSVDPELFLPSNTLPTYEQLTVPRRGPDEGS

[19] = molecular target: Potassium voltage-gated channel subfamily KQT member 2 (Rattus norvegicus) (UniProt O88943); assay: rat KCNQ2 channel potentiation, selectivity assay for KCNQ1 potentiator project, KCNQ2-CHO-K1 cells (AID 493009;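 active = mean duplicate potentiation above the buffer control mean plus 5 SD of buffer wells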;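 note: assay conditions were tuned for KCNQ1 rather than KCNQ2 modulators; signal is max minus min fluorescence divided by baseline after thallium stimulus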); details: FluxOR thallium flux fluorescence, at 10 µM; active compounds read high, scaled: buffer 0, activator control 100
Sequence of Potassium voltage-gated channel subfamily KQT member 2 (Rattus norvegicus) (O88943 whole entry, looked up): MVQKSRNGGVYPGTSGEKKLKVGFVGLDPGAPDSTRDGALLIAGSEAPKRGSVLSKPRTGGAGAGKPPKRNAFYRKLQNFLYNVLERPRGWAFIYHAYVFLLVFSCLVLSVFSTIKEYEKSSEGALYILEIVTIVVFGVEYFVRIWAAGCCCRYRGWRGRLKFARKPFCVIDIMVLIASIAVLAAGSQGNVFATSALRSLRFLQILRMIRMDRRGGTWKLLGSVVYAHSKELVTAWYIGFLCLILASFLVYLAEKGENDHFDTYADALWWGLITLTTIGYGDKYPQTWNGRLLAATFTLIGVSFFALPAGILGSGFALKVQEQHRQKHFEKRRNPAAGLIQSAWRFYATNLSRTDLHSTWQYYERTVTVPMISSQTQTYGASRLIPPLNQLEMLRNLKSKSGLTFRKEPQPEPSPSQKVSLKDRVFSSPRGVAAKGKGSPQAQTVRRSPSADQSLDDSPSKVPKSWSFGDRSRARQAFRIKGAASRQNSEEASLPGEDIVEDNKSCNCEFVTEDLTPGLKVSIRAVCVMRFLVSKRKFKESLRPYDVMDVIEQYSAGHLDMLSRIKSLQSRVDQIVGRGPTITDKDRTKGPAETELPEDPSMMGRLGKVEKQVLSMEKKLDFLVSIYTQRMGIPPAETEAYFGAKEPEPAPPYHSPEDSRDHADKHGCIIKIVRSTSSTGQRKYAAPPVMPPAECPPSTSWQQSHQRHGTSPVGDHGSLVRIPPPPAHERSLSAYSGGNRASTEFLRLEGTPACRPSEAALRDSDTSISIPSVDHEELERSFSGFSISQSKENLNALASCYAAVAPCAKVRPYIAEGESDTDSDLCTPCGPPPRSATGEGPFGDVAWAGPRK

[20] = molecular target: Potassium voltage-gated channel subfamily KQT member 1 (Homo sapiens) (UniProt P51787); assay: KCNQ1 channel current potentiators, confirmation, orthogonal assay for KCNQ1 potentiator project, IonWorks patch clamp, KCNQ1-CHO cells (AID 493184;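 active = current rise at least 3 SD above the untreated control mean in each of two repeat wells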); details: automated patch clamp current, at 10 µM; active compounds read high

COc1ccccc1C(=O)NNC(=S)NC(=O)c1sc2ccccc2c1Cl
inactive: outcome [1] | outcome [2] | outcome [3] | outcome [4] | outcome [5] | outcome [6] | outcome [7] | outcome [8] | outcome [9] | outcome [11] | outcome [14] | outcome [15] | outcome [16] | outcome [20]
active: activation [10] 30.5% | activation [12] 14.7% | inhibition [13] 38.3% | activation [17] 278% | potentiation [18] 150% | potentiation [19] 287%

COc1cc(OC)cc(C(=O)NC(=S)NNC(=O)[C@H]2C[C@@H]2c2ccccc2)c1
inactive: outcome [2] | outcome [3] | outcome [4] | outcome [5] | outcome [6] | outcome [7] | outcome [8] | outcome [9] | outcome [10] | outcome [11] | outcome [13] | outcome [14] | outcome [16] | outcome [17] | outcome [19] | outcome [20]
active: activation [1] 162% | activation [12] 99% | activation [15] 40.4% | potentiation [18] 37.5%

CCOc1ccccc1OCC(=O)Nc1cc(S(=O)(=O)N2CCCCC2)ccc1N1CCN(CC)CC1
inactive: outcome [2] | outcome [3] | outcome [4] | outcome [5] | outcome [6] | outcome [7] | outcome [8] | outcome [9] | outcome [10] | outcome [11] | outcome [13] | outcome [14] | outcome [15] | outcome [16] | outcome [17] | outcome [18] | outcome [19] | outcome [20]
active: activation [1] 195% | activation [12] 45%

CC1CC(C)CN(CCCNC(=O)COc2cc(=O)n(C)c3ccccc23)C1 (stereo not given)
active: activation [1] 88% | activation [2] 80% | activation [12] 23.2% | potentiation [14] 26.9%
inactive: outcome [3] | outcome [4] | outcome [5] | outcome [6] | outcome [7] | outcome [8] | outcome [9] | outcome [10] | outcome [11] | outcome [13] | outcome [15] | outcome [16]

Cc1occc1C(=O)NNC(=S)NC(=O)COc1ccc(Cl)cc1Cl
inactive: outcome [2] | outcome [3] | outcome [4] | outcome [5] | outcome [6] | outcome [7] | outcome [8] | outcome [9] | outcome [10] | outcome [11] | outcome [13] | outcome [14] | outcome [16] | outcome [20]
active: activation [1] 108% | activation [12] 58.4% | activation [15] 18.4% | activation [17] 256% | potentiation [18] 259% | potentiation [19] 442%

CC(C)(C)C(=O)NC(=S)NNC(=O)c1ccc(-c2ccccc2)cc1
active: activation [1] 257% | activation [2] 60% | activation [10] 35.5% | activation [12] 147% | activation [15] 83.6% | activation [17] 308% | potentiation [18] 163% | potentiation [19] 430%
inactive: outcome [3] | outcome [4] | outcome [5] | outcome [6] | outcome [7] | outcome [8] | outcome [9] | outcome [11] | outcome [13] | outcome [14] | outcome [16] | outcome [20]

Cc1ccc(-n2cc(CNCC3CC(=O)N(C4CC4)C3)c(-c3cccc(C)c3)n2)cc1 (stereo not given)
active: activation [1] 165% | activation [10] 52.5%
inactive: outcome [2] | outcome [3] | outcome [4] | outcome [5] | outcome [6] | outcome [7] | outcome [8] | outcome [9] | outcome [11] | outcome [12] | outcome [13] | outcome [14] | outcome [15] | outcome [16]

O=C(N/N=C/c1cc([N+](=O)[O-])cc(Br)c1O)C12CC3CCC(CC(C3)C1)C2
active: activation [1] 82% | activation [10] 28.5% | activation [12] 68.6% | activation [15] 33.8% | activation [17] 158% | potentiation [18] 43.5% | potentiation [19] 163%
inactive: outcome [2] | outcome [3] | outcome [4] | outcome [5] | outcome [6] | outcome [7] | outcome [8] | outcome [9] | outcome [11] | outcome [13] | outcome [14] | outcome [16] | outcome [20]

CCn1c(N2CCN(Cc3ccc([N+](=O)[O-])cc3)CC2)nc2ccccc21
inactive: outcome [3] | outcome [4] | outcome [5] | outcome [6] | outcome [7] | outcome [8] | outcome [9] | outcome [10] | outcome [11] | outcome [13] | outcome [15] | outcome [16]
active: activation [1] 100% | activation [2] 83% | activation [12] 22% | potentiation [14] 18.3%

CCCOc1ccc(C(=O)NNC(=S)NC(=O)c2ccco2)cc1
inactive: outcome [2] | outcome [3] | outcome [4] | outcome [5] | outcome [6] | outcome [7] | outcome [8] | outcome [9] | outcome [11] | outcome [13] | outcome [14] | outcome [16] | outcome [20]
active: activation [1] 223% | activation [10] 38.5% | activation [12] 143% | activation [15] 61.8% | activation [17] 195% | potentiation [18] 212% | potentiation [19] 340%

COc1cc(C(=O)NC(=S)NNC(=O)[C@H]2C[C@@H]2c2ccccc2)cc(OC)c1OC
active: activation [1] 59% | activation [10] 34% | activation [12] 63.3% | activation [15] 13.1%
inactive: outcome [2] | outcome [3] | outcome [4] | outcome [5] | outcome [6] | outcome [7] | outcome [8] | outcome [9] | outcome [11] | outcome [13] | outcome [14] | outcome [16]

O=c1c2cc(Br)ccc2nc(-c2cccc(C(F)(F)F)c2)n1O
active: activation [1] 449% | activation [12] 111% | activation [15] 60.8% | activation [17] 808% | potentiation [18] 372% | potentiation [19] 766%
inactive: outcome [2] | outcome [3] | outcome [4] | outcome [5] | outcome [6] | outcome [7] | outcome [8] | outcome [9] | outcome [10] | outcome [11] | outcome [13] | outcome [14] | outcome [16] | outcome [20]

CCCOc1ccc(C(=O)NNC(=S)NC(=O)c2ccccc2)cc1
active: activation [1] 152% | activation [12] 122% | activation [15] 39.5% | activation [17] 180% | potentiation [18] 168% | potentiation [19] 318%
inactive: outcome [2] | outcome [3] | outcome [4] | outcome [5] | outcome [6] | outcome [7] | outcome [8] | outcome [9] | outcome [10] | outcome [11] | outcome [13] | outcome [14] | outcome [16] | outcome [20]

COC(=O)C1=NN(C(=O)c2cccc(Br)c2)C(O)(c2ccc(Cl)cc2)C1 (stereo not given)
inactive: outcome [2] | outcome [3] | outcome [4] | outcome [5] | outcome [6] | outcome [7] | outcome [8] | outcome [9] | outcome [10] | outcome [11] | outcome [13] | outcome [14] | outcome [15] | outcome [16] | outcome [20]
active: activation [1] 121% | activation [12] 98.1% | activation [17] 575% | potentiation [18] 318% | potentiation [19] 745%

O=C(CNS(=O)(=O)c1ccc2ccccc2c1)NCCc1ccccn1
active: activation [1] 110%
inactive: outcome [2] | outcome [3] | outcome [4] | outcome [5] | outcome [6] | outcome [7] | outcome [8] | outcome [9] | outcome [10] | outcome [11] | outcome [12] | outcome [13] | outcome [14] | outcome [15] | outcome [16]

OCCN1CCN(Cc2cc(Br)cc(Br)c2O)CC1
active: activation [1] 199% | activation [2] 170% | activation [10] 32% | activation [12] 85.4%
inactive: outcome [3] | outcome [4] | outcome [5] | outcome [6] | outcome [7] | outcome [8] | outcome [9] | outcome [11] | outcome [13] | outcome [14] | outcome [15] | outcome [16] | outcome [17] | outcome [18] | outcome [19] | outcome [20]
